# Measurements as given in PubChem BioAssay (EPA / NIEHS).
# Several values for one entry are separate records, joined by “and”; a condition that tells them apart may be missing. Equal entries are not always repeated. Inconclusive results are not listed. Activity calls are given as the source filed them. The calls were made as follows: active = hit-call score of the fitted dose curve at least 0.9, where 1 is the maximum; inconclusive = response in the unintended direction; inactive = score below 0.9.
# System: zebrafish Estrogen Receptor (ER2a), gene 317734
# Assay: ATG_zfER2a_XSP2: Attagene TRANS-FACTORIAL Multi-Species (XSP2) HepG2 Assay for zebrafish Estrogen Receptor (ER2a) (AID 2283818);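 also: hits raise reporter mRNA so AC50 reflects activation of zebrafish ER2a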
# Experimental: ATG_XSP2_multi-species_TRANS is a cell-based, multiplexed assay created by modifying the existing Attagene TRANS-FACTORIAL system to include a panel of nuclear receptors from some or all the following species: human (Homo sapiens), mouse (Mus musculus), frog (Xenopus laevis), zebrafish (Danio rerio), chicken (Gallus gallus), and turtle (Chrysemys picta). The ECOTOX-FACTORIAL format uses HepG2, a human liver cell line, with measurements taken at 24 hours after chemical dosing in a 24-well plate. Xsp2 included 3 nM 6-alpha-fluorotestosterone and 1.5 nM norgestrel to stimulate the androgen receptor.ATG_zfER2a_XSP2 is one of 29 assay components measured or calculated from the ATG_XSP2_multi-species_TRANS assay. It is designed to make measurements of mRNA induction, a form of inducible reporter, as detected with fluorescence intensity signals by Reverse transcription polymerase chain reaction (RT-PCR) and Capillary electrophoresis technology.The assay endpoint ATG_zfER2a_XSP2 was analyzed in the positive analysis fitting direction relative to DMSO as the negative control and baseline of activity. Using a type of inducible reporter, measures of mRNA for gain-of-signal activity can be used to understand the reporter gene at the transcription factor-level as they relate to the gene ER. Furthermore, this assay endpoint can be referred to as a primary readout, because this assay has produced multiple assay endpoints where this one serves a reporter gene function. To generalize the intended target to other relatable targets, this assay endpoint is annotated to the nuclear receptor intended target family, where the subfamily is steroidal.
# Human liver HepG2 cells are transiently transfected with multiple reporter transcription units (MRTUs) in 6-well plates using FuGene 6 reagent (Roche; 3 ml FuGene/1 mg DNA). The MRTU constructs are regulated by a cis-regulating element (promoter). […] A major difference between the CIS and TRANS system is that in CIS activities of endogenous TFs are measured, whereas the TRANS assay evaluates changes in activities of exogenous, chimeric NR-Gal4 proteins. […] At the end of 24 hour incubation, total RNA was isolated using TriZol reagent (Invitrogen). The isolated RNA is then reverse-transcribed using oligo(dT) primer and Mo-MLV reverse transcriptase (Invitrogen) with DNAse I (Ambion) treatment for 30 min. The one-tenth of the produced cDNA was amplified by PCR using Taq DNA polymerase (Invitrogen) and two reporter sequence-specific primers. The PCR products were fluorescently labeled by primer extension with 6-arboxyfluorescein (6-FAM) 5'-labeled reporter sequence-specific primer (2 min at 95 C, 20 s at 68 C and 10 min at 72 C) and these products were digested with 5U of HpaI (New England Biolabs) for 2h at 37 C. The fragments were purified using Qiaquick PCR columns (Qiagen), analyzed on an ABI 3130xL genetic analyzer (Applied Biosystems) with peak positions identified by using a set of X-rhodamine (ROX)-labeled MapMarker1000 molecular weight standards (BioVentures). The raw capillary electrophoresis data was processed using Attagraph software (Attagene).
Compound,AC50,outcome
Oc1ccc(-c2ccccc2)c(Cl)c1,4.34 µM (active) and 9.01 µM (active),
COc1ccc(-c2coc3cc(O)cc(O)c3c2=O)cc1,260 nM (active) and 38 nM (active),
CC(C)(C)NC(=O)[C@H]1CC[C@H]2[C@@H]3CC[C@H]4NC(=O)C=C[C@]4(C)[C@H]3CC[C@]12C,142 µM (active),
CCCCCCCCCCCCc1ccc(O)cc1,,inactive
CC(CCC(=O)O)(c1ccc(O)cc1)c1ccc(O)cc1,46.6 µM (active) and 34.7 µM (active),
O=C(O)/C=C/c1ccccc1,,inactive
COc1ccc(C(=O)c2ccccc2)c(O)c1,9.9 µM (active),
C=C1C[C@H]2[C@@H]3C=C(C)C4=CC(=O)CC[C@]4(C)[C@H]3CC[C@]2(C)[C@@]1(OC(C)=O)C(C)=O,,inactive
Oc1ccccc1Cc1ccccc1O,27.3 µM (active) and 8.24 µM (active),
N#Cc1ccc(C2CCCc3cncn32)cc1 (stereo not given),,inactive
